SMILES strings stand for the structures. Among all 7,700 compounds or so, about 15 (0.2%) were called active. Inconclusive results (about 6%) are left out. Shown is part of a subset that was picked to be rich in actives. Values without a mark were called inactive.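 Rule for the calls: active = more than half of replicate wells with inhibition above about 18% (limit read from the data, passing the limit was not always enough); inconclusive = exactly half of replicate wells above that limit; inactive = fewer than half of replicates above it.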

In this experiment the target is Regulator of chromosome condensation (Homo sapiens) + GTP-binding nuclear protein Ran (Homo sapiens) + Importin subunit beta-1 (Homo sapiens) (UniProt P18754+P62826+Q14974). The experiment in a line: inhibitors of Ran–importin-beta complex formation, primary screen, biochemical, CFP-Ran/YFP-importin-beta FRET, RCC1, cell-free (AID 434961).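 Note: 0% = DMSO wells and 100% inhibition = RanGDP control wells on each plate.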 Conditions: active compounds read high, concentration not given here.
For `Cc1ccc(S(=O)(=O)Nc2ccc3c(c2)CC(=O)N([C@H](C)CO)C[C@@H](C)[C@@H](CN(C)C(=O)Nc2c(C)noc2C)O3)cc1`, the inhibition (as a rule, the drop in the measured response relative to a control, in per cent) is 1.18%.

As for `C[C@H]1CN([C@@H](C)CO)C(=O)c2cccc(NC(=O)c3cnccn3)c2O[C@@H]1CN(C)C(=O)Nc1ccccc1`, the inhibition was -1.79%.

As for `C[C@H]1CCCCO[C@H](CN(C)C(=O)C2CCCCC2)[C@@H](C)CN([C@@H](C)CO)C(=O)c2cc(NS(=O)(=O)c3cccs3)ccc2O1`, the inhibition was 2.26%.

On to `C[C@@H]1CN([C@H](C)CO)C(=O)c2cc(NC(=O)c3ccncc3)ccc2O[C@@H](C)CCCCO[C@H]1CN(C)Cc1ccc(C(=O)O)cc1`, for which the inhibition is -0.563%.

In the case of `COc1ccc(NC(=O)Nc2ccc3c(c2)C(=O)N([C@H](C)CO)C[C@H](C)[C@@H](CN(C)C)O3)cc1`, the inhibition was -2.6%.

On to `COc1ccc(CN(C)C[C@@H]2Oc3c(NS(=O)(=O)c4ccc(OC)cc4)cccc3C(=O)N([C@@H](C)CO)C[C@H]2C)cc1`, for which the inhibition was 0.462%.

Regarding `C[C@@H]1CCCCO[C@@H](CN(C)C(=O)Nc2cccc3ccccc23)[C@@H](C)CN([C@@H](C)CO)C(=O)c2cc(N(C)C)ccc2O1`, the inhibition is 2.86%.

As to `Cc1noc(C)c1NC(=O)N(C)C[C@H]1Oc2c(NS(=O)(=O)c3ccccc3)cccc2C(=O)N([C@H](C)CO)C[C@@H]1C`, the inhibition is 4.19%.

`C[C@H]1CN([C@@H](C)CO)C(=O)CCCn2cc(nn2)CO[C@H]1CN(C)S(=O)(=O)c1ccc(Oc2ccccc2)nc1`: the inhibition was 0.77%.

With `C[C@@H]1CCCCO[C@@H](CN(C)Cc2ccccc2)[C@H](C)CN([C@@H](C)CO)C(=O)c2cc(NS(=O)(=O)c3ccccc3)ccc2O1`, the inhibition is 1.85%.

Regarding `C[C@@H]1CN([C@@H](C)CO)C(=O)c2cc(NS(=O)(=O)c3cccs3)ccc2O[C@@H]1CN(C)C(=O)Nc1ccc(F)cc1`, the inhibition was -0.701%.

Take `C[C@@H]1CN([C@H](C)CO)C(=O)c2cc(NC(=O)c3ccncc3)ccc2O[C@@H](C)CCCCO[C@H]1CN(C)S(=O)(=O)c1ccc(F)cc1`: the inhibition was 0.556%.

For the compound `COc1ccc(NC(=O)Nc2ccc3c(c2)C(=O)N([C@@H](C)CO)C[C@H](C)[C@H](CN(C)C)O3)cc1`, the inhibition was 4.32%.

Take `C[C@@H]1CCCCO[C@@H](CN(C)C(=O)C2CCCCC2)[C@@H](C)CN([C@@H](C)CO)C(=O)c2cc(NC(=O)Nc3ccccc3)ccc2O1`: the inhibition was -1.24%.

Take `COc1ccc(NC(=O)Nc2ccc3c(c2)C(=O)N([C@H](C)CO)C[C@@H](C)[C@@H](CN(C)S(=O)(=O)c2cn(C)cn2)O3)cc1`: the inhibition is 0.222%.

Take `C[C@H]1CN([C@@H](C)CO)C(=O)c2cccc(NC(=O)C3CCOCC3)c2O[C@H]1CN(C)Cc1ccc(Oc2ccccc2)cc1`: the inhibition was 5.74%.

As for `C[C@@H]1CN([C@@H](C)CO)C(=O)c2cc(NC(=O)Nc3ccc4c(c3)OCO4)ccc2O[C@@H]1CN(C)C`, the inhibition is -2.36%.

In the case of `C[C@H]1CCCCO[C@@H](CN(C)S(=O)(=O)c2ccccc2)[C@@H](C)CN([C@@H](C)CO)C(=O)c2cc(N(C)C)ccc2O1`, the inhibition was 1.05%.

As to `C[C@@H]1CN([C@@H](C)CO)C(=O)CCCn2cc(nn2)CO[C@H]1CN(C)C(=O)Nc1ccc(-c2cccs2)cc1`, the inhibition was -3.35%.

On to `C[C@@H]1CCCCO[C@@H](CN(C)Cc2ccncc2)[C@H](C)CN([C@@H](C)CO)C(=O)c2cc(NC(=O)c3ccncc3)ccc2O1`, for which the inhibition is 5.19%.

As to `Cc1noc(C)c1NC(=O)N(C)C[C@@H]1Oc2ccc(NS(=O)(=O)c3cccs3)cc2C(=O)N([C@H](C)CO)C[C@@H]1C`, the inhibition was -1.63%.

For the compound `C[C@H](CO)N1C[C@H](C)[C@@H](CN(C)Cc2ccc(Cl)c(Cl)c2)Oc2c(NS(=O)(=O)c3cccs3)cccc2C1=O`, the inhibition was 3.33%.

For `Cc1noc(C)c1S(=O)(=O)Nc1cccc2c1O[C@H](CN(C)C)[C@H](C)CN([C@H](C)CO)C2=O`, the inhibition is 5.73%.

On to `CC(C)NC(=O)Nc1ccc2c(c1)C(=O)N([C@@H](C)CO)C[C@@H](C)[C@@H](CN(C)C)OCCCC[C@H](C)O2`, for which the inhibition was -4.5%.

For `COc1ccc(CN(C)C[C@H]2Oc3ccc(NC(=O)Cc4cn(C)c5ccccc45)cc3C(=O)N([C@H](C)CO)C[C@H]2C)cc1`, the inhibition is -2.11%.

Consider `Cc1noc(C)c1NC(=O)Nc1ccc2c(c1)CC(=O)N([C@@H](C)CO)C[C@H](C)[C@@H](CN(C)S(=O)(=O)c1cccs1)O2`, for which the inhibition was 0.0231%.

As to `C[C@@H]1CN([C@@H](C)CO)C(=O)Cc2cc(NC(=O)c3ccncc3)ccc2O[C@H]1CN(C)C(=O)Nc1ccccc1`, the inhibition is 3.73%.

Take `C[C@@H]1CCCCO[C@@H](CN(C)C(=O)CCC(F)(F)F)[C@H](C)CN([C@@H](C)CO)C(=O)c2cc(NS(=O)(=O)c3ccccc3)ccc2O1`: the inhibition was -3.22%.

For `C[C@@H]1CN([C@H](C)CO)C(=O)c2cc(NC(=O)C3CC3)ccc2O[C@H]1CN(C)Cc1ccc(Cl)c(Cl)c1`, the inhibition is 0.993%.

For the compound `COc1ccc(S(=O)(=O)N(C)C[C@@H]2Oc3c(NC(=O)c4ccncc4)cccc3C(=O)N([C@@H](C)CO)C[C@H]2C)cc1`, the inhibition was -7.21%.

Regarding `C[C@H](CO)N1C[C@H](C)[C@H](CN(C)CC2CC2)Oc2ccc(NC(=O)Nc3ccc4c(c3)OCO4)cc2CC1=O`, the inhibition was -0.0887%.

Regarding `C[C@H]1CCCCO[C@H](CN(C)Cc2ccc3c(c2)OCO3)[C@@H](C)CN([C@@H](C)CO)C(=O)c2cc(NC(=O)CCCN(C)C)ccc2O1`, the inhibition was -3.94%.

With `Cc1noc(C)c1NC(=O)Nc1ccc2c(c1)C(=O)N([C@@H](C)CO)C[C@@H](C)[C@@H](CN(C)C(=O)CCCN(C)C)OCCCC[C@@H](C)O2`, the inhibition is -4.32%.

Regarding `C[C@@H]1CN([C@@H](C)CO)C(=O)Cc2cc(NC(=O)Nc3ccc4c(c3)OCO4)ccc2O[C@H]1CN(C)C(=O)NC1CCCCC1`, the inhibition is -2.22%.

As to `C[C@H]1CN([C@@H](C)CO)C(=O)c2cccc(NS(C)(=O)=O)c2O[C@H]1CN(C)Cc1ccncc1`, the inhibition is 7.75%.

Take `C[C@@H]1CN([C@@H](C)CO)C(=O)c2cccc(NC(=O)Nc3ccc(C(F)(F)F)cc3)c2O[C@H]1CN(C)C(=O)Nc1ccc(F)cc1`: the inhibition is 1.42%.

For the origin of these results see PubChem BioAssay AID434961 (Broad Institute, 2010).
